Screening results from PubChem BioAssay.
Sampled rows, rich in hits. Any-hit rate of the full collection: about 9.2%.
HPGD block: blocks human HPGD enzyme activity; P15428; purified HPGD, NADH fluorescence kinetic, PGE2 substrate; Potency, µM, usual class: inhibitors; 4.3% of 150,000 active
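20 nM HPGD preincubated 15 min at room temperature with compound in 50 mM Tris-HCl pH 8, 0.01% Tween 20. Started with 1 mM NAD+ and 30 uM prostaglandin E2; NADH fluorescence (360/450 nm) read 5 times over 30-s intervals, last minus first.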
LMNA splice mod: changes lamin A minigene splicing in HeLa cells | HeLa LMNA splicing GFP/RFP minigene ratio, 48 h | Potency, µM (highest dose often 46.1 µM), actives largely listed as inhibitors | 0.01% of 200,000 active | AID 1487; active = well fitted inhibition curve with a large enough effect in the signal ratio, with a control signal flat, not every such curve was filed as active; inconclusive = small, poorly fitted or top-dose-only effect, or effect the other way, or a change in a side signal; the % refers to the signal ratio
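Read-out is the ratio of GFP to DsRed2 object intensity, acquired by 488 nm laser-scanning cytometry on HeLa lamin A-EGFP minigene reporter cells. Compound incubation 48 hrs at 37 °C in Opti-MEM with 2% FBS; DMSO 0.5% final.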
ALDH1A1 inh: ALDH1A1 (human) enzyme inhibition. AID 1030. Potency, µM (doses to about 75.3 µM), hits mostly inhibitors. Purified ALDH1A1, NADH fluorescence, propionaldehyde substrate. P00352. 7.3% of 220,000 active
Target sequence (P00352 whole entry, looked up): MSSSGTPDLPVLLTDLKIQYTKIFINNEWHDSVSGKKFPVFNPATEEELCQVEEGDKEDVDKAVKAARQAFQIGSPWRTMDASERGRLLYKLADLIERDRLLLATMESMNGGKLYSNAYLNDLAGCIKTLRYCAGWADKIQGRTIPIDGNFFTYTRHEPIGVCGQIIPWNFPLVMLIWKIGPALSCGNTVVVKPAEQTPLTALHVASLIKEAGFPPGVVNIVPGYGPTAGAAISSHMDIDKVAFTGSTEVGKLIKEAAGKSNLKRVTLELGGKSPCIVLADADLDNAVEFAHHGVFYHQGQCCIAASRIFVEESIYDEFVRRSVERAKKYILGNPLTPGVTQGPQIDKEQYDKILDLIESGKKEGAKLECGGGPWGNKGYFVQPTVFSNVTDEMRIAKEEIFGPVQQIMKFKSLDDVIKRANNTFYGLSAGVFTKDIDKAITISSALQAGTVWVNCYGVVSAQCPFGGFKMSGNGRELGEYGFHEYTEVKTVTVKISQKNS
HTT cytoprotect: Huntington cell model cytoprotection by ATP luminescence | PC12 HTT-Q103 induced, cytoprotection, ATP luminescence, 40 h | Potency, µM (top dose mostly 56.4 µM), most hits filed as activators | 0.14% of 230,000 active | AID 1471; active = well fitted curve in the direction sought with a large enough effect; inconclusive = small, poorly fitted or top-dose-only effect, or another doubt; inactive = no such curve, though single readings can be large; an effect the other way counts as inactive or inconclusive; also: nearly all actives have a fitted effect of over 45% in size
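Huntington model: PC12 line, ecdysone-inducible HTTQ103 exon1–GFP, tebufenozide 100 nM. Test articles in a dose series. Endpoint luminescence from cellular ATP.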
HTT aggregate: inhibitors of mutant huntingtin aggregate formation in PC12 cells; PC12 HttQ103-GFP aggregates, Acumen cytometry, 40 h; Potency, µM (top dose mostly 46.1 µM), most hits filed as inhibitors; 1.1% of 220,000 active; AID 1688; active = well fitted curve in the direction sought with a large enough effect; inconclusive = small, poorly fitted or top-dose-only effect, or another doubt; inactive = no such curve, though single readings can be large; an effect the other way counts as inactive or inconclusive; also: nearly all actives have a fitted effect of over 60% in size
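Aggregate formation scored by laser-scanning cytometer (488 excitation, 500–530 emission) in lysed PC12 cells expressing Q103-GFP after 100 nM tebufenozide induction; library tested in dose series, with ATPLite reagent added in the multiplex.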
KDM4E inh: inhibitors of human JMJD2E histone demethylase; B2RXH2; JMJD2E catalytic domain, FDH-coupled NADH fluorescence (FDH is formaldehyde dehydrogenase); Potency, µM (highest dose often 57.1 µM), usual class: inhibitors; 1.6% of 230,000 active; AID 2147; also: nearly all actives have a fitted effect of over 50% in size
Each line names hits and unclear results; the compound was inactive in the other large screens. Unless noted, calls follow the shape of the dose curve; as a rule, active = well fitted inhibition curve with a large enough effect (not every such curve was filed as active); inconclusive = small, poorly fitted or top-dose-only effect, or another doubt; inactive = no such curve, though single readings can be large or run the other way.

COc1ccc(-c2csc(Nc3ccccc3)[n+]2Cc2ccccc2)cc1	ALDH1A1 inh inconclusive (no result: HPGD block)
CCOC(=O)c1cnc2c(cnn2CC)c1NN=C(C)C	HPGD block inconclusive, LMNA splice mod inconclusive, HTT cytoprotect inconclusive, KDM4E inh inconclusive
C=CCN1C(=O)C(CC(=O)O)SC1=Nc1cccc([N+](=O)[O-])c1 (stereo not given)	ALDH1A1 inh 14.1µM (no result: HPGD block)
COC(=O)C1(C)Cc2cc(OC(C)=O)c(OC(C)=O)cc2N1 (stereo not given)	KDM4E inh inconclusive (no result: HPGD block, LMNA splice mod, ALDH1A1 inh)
C=C(CC1([C@@H](NP(=O)(c2ccccc2)c2ccccc2)[C@H]2C[C@@H]2CCN(C(=O)OCC)S(=O)(=O)c2ccc(C)cc2)CC1)c1ccccc1	none (no result: LMNA splice mod, HTT aggregate)
C=C(N(C)C)[C@]1(C)C[C@H]1[C@H](NC(=O)CNC(=O)OCc1ccccc1)c1ccccc1	none (no result: LMNA splice mod, HTT aggregate)
CO[C@H]1COC(=O)[C@@H](C)COC(=O)[C@@H](OCc2ccccc2)/C=C\[C@@H]1C	none (no result: HPGD block, LMNA splice mod, HTT aggregate, KDM4E inh)
CNc1ncnc2c1ncn2[C@H]1C[C@@H](OP(=O)(O)O)[C@H](COP(=O)(O)O)O1	none (no result: HPGD block, LMNA splice mod, ALDH1A1 inh, HTT aggregate, KDM4E inh)
O=C(COc1ccc(Cl)cc1)N1CCCCC1	HPGD block 25µM
CCc1cc[n+](-c2nc3ccccc3nc2[N-]S(=O)(=O)c2ccc(Br)s2)cc1	LMNA splice mod inconclusive, ALDH1A1 inh 0.95µM
COC(=O)c1cc(OC)c(OC)cc1NC(=O)Cc1cccs1	ALDH1A1 inh 3.2µM (no result: HPGD block, LMNA splice mod)
C/C(CCC(=O)OC[C@@H]1O[C@H](C#Cc2ccccc2)C=C[C@@H]1Oc1ccc(C)cc1)=N/OC[C@@H](O)COCc1ccco1	none (no result: HPGD block, LMNA splice mod, HTT aggregate, KDM4E inh)
COCCOc1cnn(-c2cc(Oc3ccc(C)cc3)ncn2)c(=O)c1Cl	ALDH1A1 inh inconclusive
OC1c2ccccc2-c2nc3ccccc3cc21 (stereo not given)	ALDH1A1 inh inconclusive, KDM4E inh inconclusive (no result: LMNA splice mod, HTT aggregate)
CC(=O)Nc1ccc(Oc2ccc(-c3noc(C)n3)cc2)cc1	HPGD block 7.9µM, LMNA splice mod inconclusive, HTT aggregate inconclusive
COc1cccc(NC(=S)/C(=C(\[O-])c2ccc(OC(F)F)cc2)[n+]2ccccc2)c1	ALDH1A1 inh 20µM (no result: HPGD block)
Cc1cccn2c(=O)c(/C=C(\C#N)S(=O)(=O)c3ccccc3)c(N3CCN(C)CC3)nc12	ALDH1A1 inh 11µM
CC(=O)Nc1nc(COc2ccccc2)cs1	none
CCCCC(=O)NC(=S)NNC(=O)c1ccc(OC)cc1	LMNA splice mod inconclusive, HTT aggregate 10µM, KDM4E inh inconclusive (no result: HPGD block)
O=C(COc1ccccc1)N1CCN(C(=O)c2cccc(F)c2)CC1	none
COc1cccc(-c2nnc3n2N=C(C(C)(C)C)CS3)c1	LMNA splice mod inconclusive, HTT aggregate 2µM
CCC(C(=O)OCC(=O)Nc1cc(C)ccc1OC)c1ccccc1 (stereo not given)	none (no result: HPGD block)
CC/C(=N\NC(=O)c1ccc(-c2ccccc2)cc1)C12CC3CC(CC(C3)C1)C2	ALDH1A1 inh 13µM
CCOc1ccc(-n2c(SCc3ccc([N+](=O)[O-])cc3)nnc2-c2ccccc2)cc1	LMNA splice mod inconclusive, HTT aggregate 20µM
O=S(=O)(NC(=S)NC1CCCCC1)c1cccs1	ALDH1A1 inh 5.6µM (no result: HPGD block, LMNA splice mod, HTT cytoprotect)
CN1/C(=C\C=C2/C(=O)Oc3ccccc3C2=O)C(C)(C)c2ccccc21	LMNA splice mod inconclusive, HTT aggregate 7.94µM (no result: HTT cytoprotect)
COc1ccccc1N(CC(=O)Nc1cccnc1)S(=O)(=O)c1ccccc1	HPGD block 14.1µM, ALDH1A1 inh inconclusive
CCOc1ccc(NC(=O)CN2CCN(CC(=O)c3ccc(OC)c(OC)c3)CC2)cc1	ALDH1A1 inh 7.1µM
CN1CCN/C1=C(/C(Cl)=C(Cl)Cl)[N+](=O)[O-]	HTT aggregate 16µM (no result: HPGD block, LMNA splice mod)
CCOc1ccc(N=CC2=C(O)CC(C)(C)CC2=O)cc1	ALDH1A1 inh 14µM
CCN1CCN(C(=O)c2oc(=O)c3ccccc3c2-c2ccc(C)cc2)CC1	LMNA splice mod inconclusive, ALDH1A1 inh inconclusive
CCCCOC(=O)C1CN(c2ccccc2)N=C1C(=O)OCC (stereo not given)	HPGD block inconclusive
COc1cc(OC)c(OC)cc1/C=N/NC(=O)c1ccc2nc[nH]c2c1	KDM4E inh inconclusive (no result: HPGD block, LMNA splice mod)
CCNC(=O)[C@@H]1CCCN1C(=O)[C@H](CCCN=C(N)N)NC(=O)[C@H](CC(C)C)NC(=O)[C@@H](Cc1c[nH]c2ccccc12)NC(=O)[C@H](Cc1ccc(O)cc1)NC(=O)[C@H](CO)NC(=O)[C@H](Cc1c[nH]c2ccccc12)NC(=O)[C@H](Cc1cnc[nH]1)NC(=O)[C@@H]1CCC(=O)N1	HTT aggregate 7.94µM (no result: HPGD block, LMNA splice mod, ALDH1A1 inh, KDM4E inh)
CCN(CC)S(=O)(=O)c1cccc2cccnc12	none
O=C(c1cnccn1)N1CCC2(CCCN(c3cccc(-c4ccccc4)c3)C2)CC1	none (no result: LMNA splice mod, HTT aggregate, KDM4E inh)
